Experimental data reported in PubChem BioAssay (NCATS).
Inconclusive results are not listed. Calls of active or inactive are those of the source. Calls come from the whole dose curve; as a rule, active = well fitted cell-killing curve with a large enough effect; inconclusive = small, poorly fitted or top-dose-only effect, or effect the other way; inactive = flat fitted curve, though single readings scatter.

What was measured:
Test in all cases: Primary qHTS to identify gynecologic anti-cancer compounds using libraries of approved drugs and bioactive compounds (AID 1345084); note: nearly all actives have a fitted effect of over 55% in size
CAOV3 = conditions: Gynecologic cancer cell panel viability, ATPlite luminescence, 48 h; series mostly up to 57.5 µM
Summary of the method: (§1)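 Measured: luminescence after ATPlite addition (15 min, RT). Exposure: 48 h, 37 C, 5% CO2.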

CASKI = conditions: Gynecologic cancer cell panel viability, ATPlite luminescence, 48 h; series mostly up to 57.5 µM
Summary of the method: as §1

Es-2 = conditions: Gynecologic cancer cell panel viability, ATPlite luminescence, 48 h; series mostly up to 57.5 µM
Summary of the method: as §1

HeLa = conditions: Gynecologic cancer cell panel viability, ATPlite luminescence, 48 h; series mostly up to 57.5 µM
Summary of the method: as §1

Hek293T = conditions: Gynecologic cancer cell panel viability, ATPlite luminescence, 48 h, control line for the selectivity index; series mostly up to 57.5 µM
Summary of the method: as §1

JEG-3 = conditions: Gynecologic cancer cell panel viability, ATPlite luminescence, 48 h; series mostly up to 57.5 µM
Summary of the method: as §1

OV90 = conditions: Gynecologic cancer cell panel viability, ATPlite luminescence, 48 h; series mostly up to 57.5 µM
Summary of the method: as §1

PA-1 = conditions: Gynecologic cancer cell panel viability, ATPlite luminescence, 48 h; series mostly up to 57.5 µM
Summary of the method: as §1

SKOV3 = conditions: Gynecologic cancer cell panel viability, ATPlite luminescence, 48 h; series mostly up to 57.5 µM
Summary of the method: as §1

Tov-21-G = conditions: Gynecologic cancer cell panel viability, ATPlite luminescence, 48 h; series mostly up to 57.5 µM
Summary of the method: as §1

Measured: Potency

COc1cc(CC#N)cc(OC)c1OC
inactive: all assays above

CCN(CC)C(C)C(=O)c1ccccc1 (stereo not given)
inactive: all assays above

CCOP(=S)(OCC)O/N=C(\C#N)c1ccccc1
inactive: all assays above

C[N+]1(CCC(C(N)=O)(c2ccccc2)c2ccccc2)CCCCC1
inactive: all assays above

CC(Cc1ccc2c(c1)OCO2)NO (stereo not given)
inactive: all assays above

CN(C)CCc1c[nH]c2ccccc12
inactive: all assays above

OC(O)C(Cl)(Cl)Cl
inactive: all assays above

CC(C)=C[C@@H]1[C@@H](C(=O)OCc2coc(Cc3ccccc3)c2)C1(C)C
inactive: all assays above

COP(=O)(OC)C(O)C(Cl)(Cl)Cl (stereo not given)
inactive: all assays above

CC1=C2[C@H]3OC(=O)[C@@H](C)[C@@H]3CC[C@@]2(C)C=CC1=O
inactive: all assays above

Nc1ccccc1C(=O)OCC(O)CO (stereo not given)
inactive: all assays above

C#C[C@]1(O)CC[C@H]2[C@@H]3CCC4=CC(=O)CCC4=C3C=C[C@@]21CC
inactive: all assays above

O=c1n(Cl)c(=O)n(Cl)c(=O)n1Cl
inactive: all assays above

Cc1ccc(N=CN(C)C=Nc2ccc(C)cc2C)c(C)c1
inactive: all assays above

COc1ccc2[nH]cc(CCN(C(C)C)C(C)C)c2c1
inactive: all assays above

NCc1cccnc1
inactive: all assays above

COc1ccc(C(=O)N2CCCC2=O)cc1
inactive: all assays above

OC(c1ccccc1)(c1ccccc1)C1CCNCC1
inactive: all assays above

CCS(=O)(=O)C(C)(C)S(=O)(=O)CC
inactive: all assays above

CCN1CCCC1CNC(=O)C(O)(c1ccccc1)c1ccccc1 (stereo not given)
inactive: all assays above

Cc1nnc2n1-c1sc(CCC(=O)N3CCOCC3)cc1C(c1ccccc1Cl)=NC2
inactive: all assays above

ClCCCN1CCN(c2cccc(Cl)c2)CC1
inactive: all assays above
